Values joined by “and” are separate entries in the source; they are usually repeats but may differ in a detail not shown here. Equal entries are not always repeated. Some compounds were tested as several samples or in several runs, with calls that do not always agree. Active and inactive are the calls of the source. The calls were made as follows: active = hit-call score of the fitted dose curve at least 0.9, where 1 is the maximum; inactive = score below 0.9.
Experiments:
[1] = read-out: Human Leukocyte Antigen - DR isotype (HLADR), HLA-DRA (gene 3122); experiment: BSK_BE3C_HLADR: BioMAP Diversity Plus: BE3C Assay for Human Leukocyte Antigen - DR isotype (HLADR) Biomarker Activity (AID 2283032); conditions: primary human bronchial epithelial cells; actives raise or lower the signal
Method in brief: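 Chemicals are dosed onto BE3C bronchial epithelial cultures of human origin and left 24 h. HLA-DR is then measured by ELISA, and the endpoint is fitted in both directions using DMSO as the activity baseline.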

[2] = read-out: Vascular cell adhesion molecule 1 (VCAM1), VCAM1 (gene 7412); experiment: BSK_4H_VCAM1: BioMAP Diversity Plus: 4H Assay for Vascular cell adhesion molecule 1 (VCAM1) Biomarker Activity (AID 2283033); conditions: primary human endothelial cells (HUVEC); actives raise or lower the signal
Method in brief: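 Chemicals are added to primary human umbilical vein endothelial cells. After 24 h, VCAM-1 levels are measured by ELISA. Values come from bidirectional fitting referenced to DMSO.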

[3] = read-out: Interferon-gamma inducible Protein 10 (IP10), CXCL10 (gene 3627); experiment: BSK_BE3C_IP10: BioMAP Diversity Plus: BE3C Assay for Interferon-gamma inducible Protein 10 (IP10) Biomarker Activity (AID 2283034); conditions: primary human bronchial epithelial cells; actives raise or lower the signal
Method in brief: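 IP-10 quantified by ELISA serves as the endpoint. Cells: primary human bronchial epithelium, read 24 h after compound addition. Activity is derived by bidirectional fitting with DMSO as negative control.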

[4] = read-out: Monokine induced gamma interferon (MIG), CXCL9 (gene 4283); experiment: BSK_BE3C_MIG: BioMAP Diversity Plus: BE3C Assay for Monokine induced gamma interferon (MIG) Biomarker Activity (AID 2283035); conditions: primary human bronchial epithelial cells; actives raise or lower the signal;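 also: MIG protein measured by ELISA in BE3C cultures after 24 h of dosing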
Method in brief: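 hu bronchial epithelial 1° cells, 24 h cpd; MIG by ELISA; bidirectional fit, DMSO = baseline.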

[5] = read-out: Transforming growth factor beta 1 (TGFb1), TGFB1 (gene 7040); experiment: BSK_BE3C_TGFb1: BioMAP Diversity Plus: BE3C Assay for Transforming growth factor beta 1 (TGFb1) Biomarker Activity (AID 2283036;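 also: TGF-b1 protein level measured by ELISA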); conditions: primary human bronchial epithelial cells; actives raise or lower the signal
Method in brief: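 Bronchial epithelial primary cells are treated with test chemical, then TGF-b1 is quantified by ELISA after 24 hours. Values derive from bidirectional fitting against DMSO, with cytotoxicity checked by SRB staining in parallel cultures.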

[6] = read-out: Plasminogen activator inhibitor-1 (PAI1), SERPINE1 (gene 5054); experiment: BSK_BE3C_PAI1: BioMAP Diversity Plus: BE3C Assay for Plasminogen activator inhibitor-1 (PAI1) Biomarker Activity (AID 2283037); conditions: primary human bronchial epithelial cells; actives raise or lower the signal
Method in brief: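 Values derive from bidirectional fitting against DMSO baseline of PAI-1 levels, measured by ELISA in human bronchial epithelial cells 24 h after compound addition.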

[7] = read-out: urokinase plasminogen activator (uPA), PLAU (gene 5328); experiment: BSK_BE3C_uPA: BioMAP Diversity Plus: BE3C Assay for urokinase plasminogen activator (uPA) Biomarker Activity (AID 2283038); conditions: primary human bronchial epithelial cells; actives raise or lower the signal
Method in brief: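 Using confluent primary human lung bronchial epithelial cultures, we dosed chemicals, waited 24 h, then ran a uPA ELISA, fitting bidirectionally against DMSO.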

[8] = read-out: Interleukin-6 (IL6), IL6 (gene 3569); experiment: BSK_CASM3C_IL6: BioMAP Diversity Plus: CASM3C Assay for Interleukin-6 (IL6) Biomarker Activity for (AID 2283040); conditions: primary human coronary artery smooth muscle cells; actives raise or lower the signal
[9] = read-out: Tissue plasminogen activator (tPA), PLAT (gene 5327); experiment: BSK_BE3C_tPA: BioMAP Diversity Plus: BE3C Assay for Tissue plasminogen activator (tPA) Biomarker Activity (AID 2283041); conditions: primary human bronchial epithelial cells; actives raise or lower the signal
Method in brief: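 Gain- or loss-of-signal in tPA, measured by ELISA, derived by bidirectional fitting against DMSO. Cells: human primary bronchial epithelial; read at 24 h after chemical dosing.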

[10] = read-out: Interleukin-8 (IL8), CXCL8 (gene 3576); experiment: BSK_CASM3C_IL8: BioMAP Diversity Plus: CASM3C Assay for Interleukin-8 (IL8) Biomarker Activity (AID 2283042); conditions: primary human coronary artery smooth muscle cells; actives raise or lower the signal;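 also: IL-8 protein level quantified by ELISA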
[11] = read-out: Human Leukocyte Antigen - DR isotype (HLADR), HLA-DRA (gene 3122); experiment: BSK_CASM3C_HLADR: BioMAP Diversity Plus: CASM3C Assay for Human Leukocyte Antigen - DR isotype (HLADR) Biomarker Activity (AID 2283043); conditions: primary human coronary artery smooth muscle cells; actives raise or lower the signal;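 also: cell-surface HLA-DR protein level quantified by ELISA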
[12] = read-out: Macrophage colony-stimulating factor (MCSF), CSF1 (gene 1435); experiment: BSK_CASM3C_MCSF: BioMAP Diversity Plus: CASM3C Assay for Macrophage colony-stimulating factor (MCSF) Biomarker Activity (AID 2283044); conditions: primary human coronary artery smooth muscle cells; actives raise or lower the signal;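 also: M-CSF protein amount quantified by ELISA after 24 h exposure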
[13] = read-out: Low-density lipoprotein receptor (LDLR), LDLR (gene 3949); experiment: BSK_CASM3C_LDLR: BioMAP Diversity Plus: CASM3C Assay for Low-density lipoprotein receptor (LDLR) Biomarker Activity (AID 2283045); conditions: primary human coronary artery smooth muscle cells; actives raise or lower the signal;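 also: LDLR protein level on the cell surface quantified by ELISA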
[14] = read-out: Monocyte Chemoattractant Protein-1 (MCP1), CCL2 (gene 6347); experiment: BSK_CASM3C_MCP1: BioMAP Diversity Plus: CASM3C Assay for Monocyte Chemoattractant Protein-1 (MCP1) Biomarker Activity (AID 2283046); conditions: primary human coronary artery smooth muscle cells; actives raise or lower the signal;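 also: MCP-1 level quantified by ELISA 24 h after dosing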
[15] = BSK_CASM3C_Proliferation: Cell Proliferation Assessment in the BioMAP Diversity Plus: CASM3C Assay (AID 2283047); conditions: primary human coronary artery smooth muscle cells;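 also: sulforhodamine B total protein stain as relative cell number at 560 nm; sub-confluent cells exposed 48 h before staining; fitted both ways against DMSO so gain or loss of cell number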
[16] = read-out: Monokine induced gamma interferon (MIG), CXCL9 (gene 4283); experiment: BSK_CASM3C_MIG: BioMAP Diversity Plus: CASM3C Assay for Monokine induced gamma interferon (MIG) Biomarker Activity (AID 2283048); conditions: primary human coronary artery smooth muscle cells; actives raise or lower the signal;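 also: MIG protein level measured by ELISA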
[17] = read-out: serum amyloid A (SAA), SAA1 (gene 6288); experiment: BSK_CASM3C_SAA: BioMAP Diversity Plus: CASM3C Assay for serum amyloid A (SAA) Biomarker Activity (AID 2283049); conditions: primary human coronary artery smooth muscle cells; actives raise or lower the signal;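 also: SAA protein level quantified by ELISA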
[18] = BSK_CASM3C_SRB: Viability Assessment in the BioMAP Diversity Plus: CASM3C Assay (AID 2283050); conditions: primary human coronary artery smooth muscle cells;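 also: total protein by SRB staining as cytotoxicity measure in parallel cultures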
[19] = read-out: Thrombomodulin, THBD (gene 7056); experiment: BSK_CASM3C_Thrombomodulin: BioMAP Diversity Plus: CASM3C Assay for Thrombomodulin Biomarker Activity (AID 2283051); conditions: primary human coronary artery smooth muscle cells; actives raise or lower the signal;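 also: thrombomodulin protein level measured by ELISA 24 h after dosing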
[20] = read-out: Urokinase-type plasminogen activator receptor (uPAR), PLAUR (gene 5329); experiment: BSK_BE3C_uPAR: BioMAP Diversity Plus: BE3C Assay for Urokinase-type plasminogen activator receptor (uPAR) Biomarker Activity (AID 2283039); conditions: primary human bronchial epithelial cells; actives raise or lower the signal;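 also: uPAR protein level measured by ELISA on the cells; cells exposed to compound for one day before measurement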
Method in brief: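 Steps: dose human primary bronchial epithelial cells, incubate 24 h, measure uPAR by ELISA, then fit gain- or loss-of-signal response bidirectionally relative to DMSO.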

Measured: AC50

Oc1cc2ccccc2cc1O
not listed: [20]
inactive: all other assays above

C=CC(=O)OCCC(F)(F)C(F)(F)C(F)(F)C(F)(F)C(F)(F)C(F)(F)C(F)(F)C(F)(F)F
not listed: [5] | [20]
inactive: all other assays above

COc1cccc(O)c1
not listed: [20]
inactive: all other assays above

O=P(O)(O)CCC(F)(F)C(F)(F)C(F)(F)C(F)(F)C(F)(F)C(F)(F)C(F)(F)C(F)(F)F
inactive: [1] | [2] | [3] | [4] | [6] | [7] | [8] | [10] | [11] | [12] | [13] | [14] | [15] | [16] | [17] | [18] | [19]
active: [9] 1.08 µM and 5.14 µM | [15] 9.07 µM

Clc1ccc(Nc2nnc(Cc3ccncc3)c3ccccc23)cc1
active: [6] 3.84 µM | [7] 5.6 µM | [15] 3.48 µM | [17] 0.507 µM
not listed: [3] | [16]
inactive: all other assays above

C=CC(C)(CCC=C(C)C)OC(C)=O (configuration not stated)
inactive: [4] | [5] | [6] | [7] | [8] | [10] | [13] | [16] | [19]
active: [1] 30.2 µM | [2] 30.5 µM | [3] 26.6 µM | [9] 26.3 µM | [11] 32 µM | [12] 35.8 µM | [14] 26.6 µM | [15] 30.6 µM | [17] 28.7 µM | [18] 32.6 µM

From PubChem BioAssay (EPA / NIEHS)
